Test results: PubChem BioAssay (NCATS)
Records with an inconclusive call do not appear. Where a call stands in place of a potency, no number is given. Active and inactive are the calls of the source. Calls come from the whole dose curve; as a rule, active = well fitted inhibition curve with a large enough effect; inconclusive = small, poorly fitted or top-dose-only effect; inactive = flat fitted curve, though single readings scatter.

How the values were obtained:
Assay in all cases: qHTS profiling for inhibitors of Plasmodium falciparum proliferation (AID 504749); note: nearly all actives have a fitted effect of over 60% in size
Conditions in all cases: P. falciparum in erythrocytes, SYBR Green DNA, 72 h; series mostly up to 28.7 µM
7G8 = tested on: 7G8
Procedure, shortened: (§1)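 In a 72 h erythrocytic culture (37 C, humidified, 5% CO2) at 2.5% hematocrit and 0.3% starting parasitemia, compounds were tested; SYBR Green I in detergent lysis buffer stained parasite DNA overnight.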

CP192 = tested on: CP192
Procedure, shortened: as §1

CP201 = tested on: CP201
Procedure, shortened: as §1

CP215 = tested on: CP215
Procedure, shortened: as §1

CP247 = tested on: CP247
Procedure, shortened: as §1

CP260 = tested on: CP260
Procedure, shortened: as §1

CP266 = tested on: CP266
Procedure, shortened: as §1

CP291 = tested on: CP291
Procedure, shortened: as §1

CP297 = tested on: CP297
Procedure, shortened: as §1

CP315 = tested on: CP315
Procedure, shortened: as §1

CP325 = tested on: CP325
Procedure, shortened: as §1

CP335 = tested on: CP335
Procedure, shortened: as §1

DIV14 = tested on: DIV14
Procedure, shortened: as §1

DIV30 = tested on: DIV30
Procedure, shortened: as §1

ECU = tested on: ECU
Procedure, shortened: as §1

GB4 = tested on: GB4
Procedure, shortened: as §1

ICS = tested on: ICS
Procedure, shortened: as §1

P93_24 = tested on: P93_24
Procedure, shortened: as §1

PC26 = tested on: PC26
Procedure, shortened: as §1

PC49 = tested on: PC49
Procedure, shortened: as §1
Potency is the fitted concentration of half-maximal effect.

Row | Compound | Potency (7G8) | Potency (CP192) | Potency (CP201) | Potency (CP215) | Potency (CP247) | Potency (CP260) | Potency (CP266) | Potency (CP291) | Potency (CP297) | Potency (CP315) | Potency (CP325) | Potency (CP335) | Potency (DIV14) | Potency (DIV30) | Potency (ECU) | Potency (GB4) | Potency (ICS) | Potency (P93_24) | Potency (PC26) | Potency (PC49)
1 | CC(=O)N[C@H]1[C@H](O[C@@H]2c3ccc(c(Cl)c3)Oc3cc4cc(c3O[C@@H]3O[C@H](CO)[C@@H](O)[C@H](O)C3C)Oc3ccc(cc3Cl)C[C@H]3NC(=O)[C@@H](N)c5ccc(O)c(c5)Oc5cc(O)cc(c5)[C@H](NC3=O)C(=O)N[C@H]4C(=O)N[C@H]3C(=O)N[C@@H]2C(=O)N[C@@H](C(=O)O)c2cc(O)cc(O[C@H]4O[C@H](CO)[C@@H](O)C(O)[C@@H]4O)c2-c2cc3ccc2O)O[C@H](CO)[C@@H](O)[C@@H]1O (stereo partly drawn) | inactive | inactive | inactive | inactive | inactive | inactive | inactive | inactive | inactive | inactive | inactive | inactive | inactive | inactive | inactive | inactive | inactive | inactive | inactive | inactive
2 | NC[C@@H]1O[C@H](OC2[C@@H](CO)O[C@@H](OC3[C@H](O)[C@H](N)C[C@H](N)[C@H]3OC3O[C@H](CO)[C@@H](O)[C@H](O)[C@@H]3N)[C@H]2O)C(N)[C@H](O)[C@@H]1O (stereo partly drawn) | inactive | inactive | inactive | inactive | inactive | inactive | inactive | inactive | inactive | inactive | inactive | inactive | inactive | inactive | inactive | inactive | inactive | inactive | inactive | inactive
3 | C[C@H]1OC(OC2C(O)[C@@H](O)C(OC3C(O)[C@@H](O)C(O)O[C@@H]3CO)O[C@@H]2CO)[C@H](O)C(O)C1N[C@H]1C=C(CO)[C@@H](O)[C@H](O)C1O (stereo partly drawn) | inactive | inactive | inactive | inactive | inactive | inactive | inactive | inactive | inactive | inactive | inactive | inactive | inactive | inactive | inactive | inactive | inactive | inactive | – | inactive
4 | CC1OC(OCC2OC(Oc3c(-c4ccc(OCCO)c(OCCO)c4)oc4cc(OCCO)cc(O)c4c3=O)C(O)C(O)C2O)[C@@H](O)C(O)C1O (stereo partly drawn) | inactive | inactive | inactive | inactive | inactive | inactive | inactive | inactive | inactive | inactive | inactive | inactive | inactive | inactive | inactive | inactive | inactive | – | inactive | inactive
5 | OCC1O[C@H](O[C@H]2C(O)C(O)C(O)O[C@@H]2CO)C(O)C(O)C1O (stereo partly drawn) | inactive | inactive | inactive | inactive | inactive | inactive | inactive | inactive | inactive | inactive | inactive | inactive | inactive | inactive | inactive | inactive | inactive | inactive | inactive | inactive
6 | OC[C@@H]1O[C@](CO)(O[C@H]2O[C@H](CO)[C@@H](O)[C@H](O)[C@H]2O)[C@H](O)[C@H]1O | inactive | inactive | inactive | inactive | inactive | inactive | inactive | inactive | inactive | inactive | inactive | inactive | inactive | inactive | inactive | inactive | inactive | inactive | inactive | inactive
7 | CCCCCCCCCCCCCCCC(=O)OCC(COP(=O)(O)OCC[N+](C)(C)C)OC(=O)CCCCCCCCCCCCCCC (stereo not drawn) | inactive | inactive | inactive | inactive | inactive | inactive | inactive | inactive | inactive | inactive | inactive | inactive | inactive | inactive | inactive | inactive | inactive | inactive | inactive | inactive
8 | CO[C@H]1OC2O[C@@]3(C)CC[C@H]4[C@H](C)CC[C@@H]([C@H]1C)[C@@]24OO3 (stereo partly drawn) | 0.0022 µM (active) | 0.0379 µM (active) | 0.0757 µM (active) | 0.0301 µM (active) | 0.0251 µM (active) | 0.0141 µM (active) | 0.0675 µM (active) | 0.0269 µM (active) | 0.0239 µM (active) | 0.0953 µM (active) | 0.0151 µM (active) | 0.0239 µM (active) | 0.0107 µM (active) | 0.0151 µM (active) | 0.0158 µM (active) | 0.0135 µM (active) | 0.0045 µM (active) | 0.01 µM (active) | 0.0151 µM (active) | 0.0251 µM (active)
9 | CC1(C)C2CC[C@]1(C)[C@@H](O)C2 | inactive | inactive | inactive | inactive | inactive | inactive | inactive | inactive | inactive | inactive | inactive | inactive | inactive | inactive | inactive | inactive | inactive | inactive | inactive | inactive
10 | O=C(O)Cc1sc(-c2ccc(Cl)cc2)nc1-c1ccccc1 | inactive | inactive | inactive | – | inactive | inactive | inactive | inactive | inactive | inactive | inactive | inactive | inactive | inactive | inactive | inactive | inactive | inactive | inactive | inactive
11 | C=C[C@@]1(C)C[C@H](OC(=O)CSC(C)(C)CNC(=O)[C@@H](N)C(C)C)[C@@]2(C)C(C)CC[C@@]3(CCC(=O)[C@@H]32)[C@H](C)[C@H]1O (stereo partly drawn) | 2.51 µM (active) | 3.38 µM (active) | – | 1.69 µM (active) | 4.47 µM (active) | 3.98 µM (active) | – | 1.69 µM (active) | 2.39 µM (active) | 2.69 µM (active) | 0.213 µM (active) | 1.2 µM (active) | 6.01 µM (active) | 7.57 µM (active) | 4.47 µM (active) | 3.79 µM (active) | 2.82 µM (active) | 0.501 µM (active) | 6.01 µM (active) | –
12 | CO[C@H]1C[C@@H]2CC[C@@H](C)[C@@](O)(O2)C(=O)C(=O)N2CCCC[C@H]2C(=O)O[C@H]([C@H](C)C[C@@H]2CC[C@@H](O)[C@H](OC)C2)CC(=O)[C@H](C)/C=C(\C)[C@@H](O)[C@@H](OC)C(=O)[C@H](C)C[C@H](C)/C=C/C=C/C=C/1C | 1 µM (active) | 4.78 µM (active) | 6.01 µM (active) | 1.69 µM (active) | 3.55 µM (active) | 4.47 µM (active) | – | 4.26 µM (active) | 4.26 µM (active) | 4.26 µM (active) | 5.36 µM (active) | 1.9 µM (active) | 1.69 µM (active) | 1.9 µM (active) | 2.51 µM (active) | 1.69 µM (active) | 0.501 µM (active) | 2 µM (active) | 1.51 µM (active) | 10 µM (active)
13 | NC(CSSCC(N)C(=O)O)C(=O)O (stereo not drawn) | inactive | – | inactive | inactive | inactive | inactive | inactive | inactive | inactive | inactive | inactive | inactive | inactive | inactive | inactive | inactive | inactive | inactive | inactive | inactive
14 | NCCCCC(N)C(=O)O (stereo not drawn) | inactive | inactive | inactive | inactive | inactive | inactive | inactive | inactive | – | inactive | inactive | inactive | inactive | inactive | inactive | inactive | inactive | inactive | – | inactive
15 | Nc1nc(F)nc2c1ncn2[C@@H]1O[C@H](CO)[C@@H](O)[C@H]1O | inactive | inactive | inactive | inactive | inactive | inactive | inactive | inactive | inactive | inactive | inactive | inactive | inactive | inactive | inactive | inactive | inactive | inactive | inactive | inactive
16 | CC[C@@]1(O)CC2CN(CCc3c([nH]c4ccccc34)[C@](C(=O)OC)(c3cc4c(cc3OC)N(C)C3[C@@](O)(C(=O)OC)C(OC(C)=O)[C@]5(CC)C=CCN6CC[C@@]43C65)C2)C1 (stereo partly drawn) | 2.82 µM (active) | 3.38 µM (active) | – | 3.38 µM (active) | 1.12 µM (active) | 0.794 µM (active) | – | – | 2.39 µM (active) | 3.38 µM (active) | – | 1.9 µM (active) | 4.26 µM (active) | 1.69 µM (active) | 2.51 µM (active) | 2.13 µM (active) | 0.708 µM (active) | 3.16 µM (active) | – | –
17 | OCC1OC(O)C(O)C(O)C1O (stereo not drawn) | inactive | inactive | inactive | inactive | inactive | inactive | inactive | – | – | inactive | – | inactive | – | inactive | inactive | – | inactive | inactive | – | inactive
18 | CC(C)C(=O)OCC(=O)[C@@]12OC(C3CCCCC3)O[C@@H]1CC1C3CCC4=CC(=O)C=C[C@]4(C)C3[C@@H](O)C[C@@]12C (stereo partly drawn) | 0.447 µM (active) | – | – | – | 1 µM (active) | 0.708 µM (active) | 1.35 µM (active) | – | – | – | – | 0.601 µM (active) | 1.51 µM (active) | – | 1.12 µM (active) | 1.07 µM (active) | 0.794 µM (active) | 0.891 µM (active) | – | 1.12 µM (active)
19 | O=C(O)c1ccc(N[C@@H]2OC[C@@H](O)[C@@H](O)[C@@H]2O)cc1 | inactive | inactive | inactive | inactive | inactive | inactive | – | inactive | inactive | inactive | inactive | inactive | inactive | inactive | inactive | inactive | inactive | inactive | inactive | inactive
20 | COc1ccc2cc1Oc1cc3c(cc1OC)CC[N+](C)(C)C3Cc1ccc(cc1)Oc1c(OC)c(OC)cc3c1C(C2)[N+](C)(C)CC3 (stereo not drawn) | inactive | inactive | inactive | inactive | – | inactive | – | inactive | inactive | inactive | inactive | inactive | inactive | inactive | inactive | inactive | inactive | inactive | inactive | inactive
21 | CC(=O)C1(O)Cc2c(O)c3c(c(O)c2C(OC2CC(N)C(O)C(C)O2)C1)C(=O)c1c(O)cccc1C3=O (stereo not drawn) | 0.708 µM (active) | 10.7 µM (active) | – | – | 5.01 µM (active) | 3.98 µM (active) | 15.1 µM (active) | – | – | – | – | 5.36 µM (active) | 5.36 µM (active) | – | 8.91 µM (active) | 6.75 µM (active) | 3.55 µM (active) | 6.31 µM (active) | 5.36 µM (active) | 6.31 µM (active)
22 | CO/N=C(/C(=O)N[C@@H]1C(=O)N2C(C(=O)O)=C(CSC(=O)c3ccco3)CSC12)c1csc(N)n1 (stereo partly drawn) | inactive | inactive | inactive | inactive | inactive | inactive | inactive | inactive | inactive | inactive | inactive | inactive | inactive | inactive | inactive | – | inactive | inactive | inactive | inactive
